# Data: ChEMBL document CHEMBL4296182, “CO-ADD screening of NIH NCI Diversity Set V”
# Results with a measured potency or affinity are listed apart.
# Tested on: Candida albicans
# Settings: 20 µM
row,SMILES,Inhibition
1,S=C(Nc1ccccc1)c1ccccn1,25.9%
2,CCSc1nc(C)cc(S)n1,25.2%
3,Cc1cc(=O)n2nc(-c3ccc(C(C)(C)C)cc3)cc2[nH]1,4.49%
4,Cc1nc(N)nc(Cl)c1CCC1OCCO1,2.66%
5,CCCNC(=O)c1ccccc1C(=O)NC1(C(=O)NCCC)CCCC1,-0.46%
6,COc1ccc2c(C)cc(C)nc2n1,3.88%
7,Cc1c(NC(=O)Nc2c(Cl)cccc2Cl)c(=O)n(-c2ccccc2)n1C,-0.35%
8,CSc1cccc(NC(=O)Nc2nc3c(C)cccc3s2)c1,-0.92%
9,COc1ccc2c(c1)CCCN2C(=N)Nc1ccc(Cl)cc1,3.95%
10,COc1ccc(NC(=O)c2cc3ccc4c5ccccc5[nH]c4c3cc2O)cc1,-5.12%
11,NC(=S)NC(=O)c1ccccc1,2.89%
12,Cc1ccc(-c2cssc2=S)cc1,13.1%
13,O=C(Nc1ccc2ncccc2c1)Nc1ccc2ncccc2c1,0.58%
14,Nc1ccc(C(=O)Nc2cccc(N)c2)cc1,0.06%
15,CCOC(=O)c1c(C)nc(C)c(C(=O)OCC)c1-c1ccc(OC)cc1,6.74%
16,CC(C)COc1nc2c(c(=O)n(C)c(=O)n2C)n1C,2.67%
17,CN1C(=O)c2ccccc2Cc2c(NCc3ccccc3)ncnc21,6.22%
18,Nc1ccnn1-c1ccccc1,2.01%
19,COc1ccc(/N=N/c2ccc(N)nc2N)cc1,4.94%
20,CCOC(=O)c1nc(SC)n(C)c1C(=O)OCC,0.39%

row,SMILES,Inhibition
1,O=C(O)c1ccccc1C(=O)Nc1cccc([N+](=O)[O-])c1,3.86%
2,Cn1c(=O)c2c(ncn2CCOC(=O)C(C)(C)Oc2ccc(Cl)cc2)n(C)c1=O [THEOFIBRATE],0.53%
3,Nc1ccccc1-n1nc2ccc3ccccc3c2n1,3.16%
4,OC(c1ccccc1)(c1ccccc1)c1nccn1-c1ccccc1,1.72%
5,O=C(Nc1ccc(Br)c2ccccc12)c1ccc2ccccc2c1O,4.96%
6,CC1(C)N=C(N)N=C(N)N1c1cccc(CN)c1.CCS(=O)(=O)O,2.57%
7,COc1cc(C(=O)C(=O)c2cc(OC)c(O)c(OC)c2)cc(OC)c1O,3.18%
8,CCCCOc1ccc(NC(=O)Nc2nnc(C)s2)cc1,-3.65%
9,OC(COc1cccc2ccccc12)CN1CCN(c2ccccc2Cl)CC1 (stereo not drawn),3.81%
10,O=C(/C=C/c1ccc(Cl)s1)c1ccc(Cl)s1,4.39%
11,O=C(Oc1cccnc1O)c1cccc(Cl)c1,13.4%
12,O=C(Nc1cccc2ccccc12)c1ccccc1,0.1%
13,COc1ccc(/N=N/c2c(N)n[nH]c2N)cc1,3.82%
14,CC(O)(c1ccccc1)C(c1ccccc1)C1CCCCN1 (stereo not drawn),7.26%
15,CC1=CN2C(c3cccc([N+](=O)[O-])c3)=NON(c3ccc(C)cn3)C2C=C1 (stereo not drawn),17.2%
16,NNC(=O)c1nnsc1-c1csnn1,13.6%
17,Cc1ccc(C2C=CC(C#N)=CN2Cc2ccccc2)cc1 (stereo not drawn),-1.48%
18,Cc1csc(/N=N/c2ccc(N(C)C)cc2)[n+]1[O-],0.83%
19,Clc1ccccc1-c1nc(-c2ccncc2)no1 [PIFEXOLE],12.7%

# Tested on: Cryptococcus neoformans
# Settings: Concentration 20 uM; ASSAY_TEST Inhibition of Fungal Growth; detection method Resazurin; Absorption (OD600-OD570); plate type 384well; NBS; CORNING #3640
row,SMILES,Inhibition
1,S=C(Nc1ccccc1)c1ccccn1,-3.26%
2,CCSc1nc(C)cc(S)n1,-6%
3,Cc1cc(=O)n2nc(-c3ccc(C(C)(C)C)cc3)cc2[nH]1,-5.87%
4,Cc1nc(N)nc(Cl)c1CCC1OCCO1,-6.74%
5,CCCNC(=O)c1ccccc1C(=O)NC1(C(=O)NCCC)CCCC1,-3.84%
6,COc1ccc2c(C)cc(C)nc2n1,-1.59%
7,Cc1c(NC(=O)Nc2c(Cl)cccc2Cl)c(=O)n(-c2ccccc2)n1C,-0.01%
8,CSc1cccc(NC(=O)Nc2nc3c(C)cccc3s2)c1,-2.59%
9,COc1ccc2c(c1)CCCN2C(=N)Nc1ccc(Cl)cc1,6.87%
10,COc1ccc(NC(=O)c2cc3ccc4c5ccccc5[nH]c4c3cc2O)cc1,1.29%
11,NC(=S)NC(=O)c1ccccc1,-5.13%
12,Cc1ccc(-c2cssc2=S)cc1,11.55%
13,O=C(Nc1ccc2ncccc2c1)Nc1ccc2ncccc2c1,-19.53%
14,Nc1ccc(C(=O)Nc2cccc(N)c2)cc1,-9.54%
15,CCOC(=O)c1c(C)nc(C)c(C(=O)OCC)c1-c1ccc(OC)cc1,19.28%
16,CC(C)COc1nc2c(c(=O)n(C)c(=O)n2C)n1C,-14.97%
17,CN1C(=O)c2ccccc2Cc2c(NCc3ccccc3)ncnc21,-9.85%
18,Nc1ccnn1-c1ccccc1,-2.01%
19,COc1ccc(/N=N/c2ccc(N)nc2N)cc1,-6.06%
20,CCOC(=O)c1nc(SC)n(C)c1C(=O)OCC,-13.08%

row,SMILES,Inhibition
1,O=C(O)c1ccccc1C(=O)Nc1cccc([N+](=O)[O-])c1,-3.03%
2,Cn1c(=O)c2c(ncn2CCOC(=O)C(C)(C)Oc2ccc(Cl)cc2)n(C)c1=O [THEOFIBRATE],-5.77%
3,Nc1ccccc1-n1nc2ccc3ccccc3c2n1,-10.55%
4,OC(c1ccccc1)(c1ccccc1)c1nccn1-c1ccccc1,-7.88%
5,O=C(Nc1ccc(Br)c2ccccc12)c1ccc2ccccc2c1O,1.39%
6,CC1(C)N=C(N)N=C(N)N1c1cccc(CN)c1.CCS(=O)(=O)O,-7.41%
7,COc1cc(C(=O)C(=O)c2cc(OC)c(O)c(OC)c2)cc(OC)c1O,0.06%
8,CCCCOc1ccc(NC(=O)Nc2nnc(C)s2)cc1,-3.97%
9,OC(COc1cccc2ccccc12)CN1CCN(c2ccccc2Cl)CC1 (stereo not drawn),-4.59%
10,O=C(/C=C/c1ccc(Cl)s1)c1ccc(Cl)s1,-6.98%
11,O=C(Oc1cccnc1O)c1cccc(Cl)c1,-17.52%
12,O=C(Nc1cccc2ccccc12)c1ccccc1,-4.91%
13,COc1ccc(/N=N/c2c(N)n[nH]c2N)cc1,-6.57%
14,CC(O)(c1ccccc1)C(c1ccccc1)C1CCCCN1 (stereo not drawn),-3.74%
15,CC1=CN2C(c3cccc([N+](=O)[O-])c3)=NON(c3ccc(C)cn3)C2C=C1 (stereo not drawn),0.26%
16,NNC(=O)c1nnsc1-c1csnn1,15.04%
17,Cc1ccc(C2C=CC(C#N)=CN2Cc2ccccc2)cc1 (stereo not drawn),-7.94%
18,Cc1csc(/N=N/c2ccc(N(C)C)cc2)[n+]1[O-],-12.25%
19,Clc1ccccc1-c1nc(-c2ccncc2)no1 [PIFEXOLE],-16.63%
